# From the supplement of paper PMC10941209
# A number with no mark means an inactive call.
# Tested on: Toxoplasma gondii RH 2F1 tachyzoites (intracellular in HFF)
# Assay: parasite survival relative to DMSO control; higher = less antiparasitic activity, active = 20 or less
# Settings: 1 µM; 72 h
# How it was run: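 Compound at 1 μM was applied for 72 h at 37°C in 5% CO2 to HFF cells in 96-well plates (5 × 10^3 cells/well) that had been infected for 3 h in D2 medium with 5 × 10^3 Toxoplasma gondii RH-2F1 tachyzoites carrying β-galactosidase. The readout was absorbance at 570 nm, 30 min after CPRG addition. Survival is reported as a percentage of the signal from infected wells given DMSO, based on at least 2 biological replicates.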
row,Compound,parasite survival
1,CSc1ccc2c(c1)C(N1CCN(C)CC1)Cc1ccccc1S2 (stereo not given),34.5%
2,O=C(c1cc(O)nc2ccccc12)N1CCN(c2ccccc2)CC1,77.5%
3,CCNC(=O)Nc1cc2c(-c3ccnc(C)c3)ccc(CNC(=O)OC)c2cn1,31.9%
4,Nc1nc2c(ncn2/C=C2/CC2(CO)CO)c(=O)[nH]1,84.8%
5,Fc1ccc(-n2cc(Cn3c(-c4cccc(F)c4)nc4ccccc43)nn2)cc1,50.1%
6,CNCC(=O)OCc1cccnc1N(C)C(=O)OC(C)[n+]1cnn(C[C@](O)(c2cc(F)ccc2F)[C@@H](C)c2nc(-c3ccc(C#N)cc3)cs2)c1 (stereo not given in full),35.6%
7,Oc1c(C(Nc2ccccn2)c2ccccc2)ccc2cccnc12 (stereo not given),23.6%
8,Nc1ccc(-c2nc3cc(C(F)(F)F)ccc3n2C23CC4CC(CC(C4)C2)C3)cc1,53%
9,O=C(O)CSc1cc(NS(=O)(=O)c2cccc3cccnc23)c2ccccc2c1O,60.2%
10,CCCc1ccc(-c2cc3cn([C@H]4C[C@H](O)[C@@H](CO)O4)c(=O)nc3o2)cc1,61.6%
11,O=C(NCc1cccc2ccccc12)c1cccs1,32%
12,O=C(NN1C(=O)[C@@H]2[C@@H]3C=C[C@@H]([C@H]4C[C@@H]34)[C@@H]2C1=O)c1ccc(C(F)(F)F)cc1,66.1%
13,CCCCCOc1ccc(/C=C2\Oc3c(ccc(O)c3O)C2=O)c(O)c1,48.2%
14,COc1cc(Cc2cnc(N)nc2N)cc(OC)c1OC,52.6%
15,CC#C[C@]1(O)CC[C@H]2[C@@H]3CCC4=CC(=O)CCC4=C3[C@@H](c3ccc(N(C)C)cc3)C[C@@]21C,45.7%
16,COc1c(NC(=O)[C@H]2CC[C@@H](COc3ccc([N+](=O)[O-])cc3)CC2)c(F)cc2c(=O)c(C(=O)O)cn(C3CC3)c12,47.7%
17,COC(=O)Nc1nc2ccccc2[nH]1,53%
18,Clc1cccc(-c2nnc(-c3ccccc3)o2)c1,62.8%
19,CCc1cc(Cc2cnc(N)nc2N)cc2c1N(C)CCC2C (stereo not given),45.2%
20,CCN(CC)CCCC(C)Nc1ccnc2cc(Cl)ccc12 (stereo not given),70.6%

row,Compound,parasite survival
1,CN1CCN(c2ccc3[nH]c(-c4ccc5[nH]c(-c6ccc(O)cc6)nc5c4)nc3c2)CC1,35.3%
2,Cc1cc(CCOc2c(C)cc(-c3nnn(C)n3)cc2C)on1,65.1%
3,O=C(NNC(=S)Nc1ccc(Cl)cc1)c1ccncc1,65%
4,CCCCc1ccc(-c2nc(C)c(C(=O)OC)s2)cc1,64%
5,C[C@H](c1cccc2ccccc12)N(C)Cc1ccccc1,44.4%
6,CCc1cc(CCC(=O)Nc2ccccc2O)c(O)nc1C,70.1%
7,CCc1cc(Nc2cc(=O)n(CCN3CCN(C(=O)c4ccccc4)CC3)c(=O)[nH]2)ccc1C,26%
8,O=C(NCc1ccc2c3c(cccc13)C(=O)N2)c1cccs1,75.5%
9,CCCCCCCCCN1C[C@@H](O)[C@H](O)[C@@H](O)[C@@H]1CO,56.8%
10,O=C(Nc1ncc(Cc2cccc3ccccc23)s1)C1CCCCC1,25.3%
11,C[C@H]1CC[C@]2(NC1)O[C@H]1C[C@H]3[C@@H]4CC[C@H]5C[C@@H](O)CC[C@]5(C)[C@H]4CC[C@]3(C)[C@H]1[C@@H]2C,41.1%
12,O=C(Nc1ccc(Cl)c(C(F)(F)F)c1)C(CCCl)C(=O)Nc1ccc(Cl)c(C(F)(F)F)c1,15.6% (active)
13,COc1cc(Cc2cnc(N)nc2N)c2c(c1OC)OC(C1CC1)C=C2 (stereo not given),10.4% (active)
14,O=c1[nH]c(=O)n(Cc2cccc(Oc3ccccc3)c2)cc1Nc1ccccc1,60.3%
15,COc1ccccc1NC(=O)c1ccccc1Sc1ccc([N+](=O)[O-])cc1,52%
16,CC(C)n1cnc2c(NCc3ccccc3)nc(NCc3ccccc3)nc21,39.1%
17,COc1ccc(OCc2ccc(COc3c(Cl)cccc3Cl)cc2)c(Cl)c1,72%
18,Cn1cc(NC(=O)c2cc(NC(=O)c3ccc(/C=C/c4cnc5ccccc5c4)cc3)cn2C)cc1C(=O)NCCN1CCOCC1,12.8% (active)
19,O=C(O)c1ccc(-c2ccc(O[C@H]3O[C@H](CO)[C@@H](O)[C@H](O)[C@@H]3O)cc2)cc1,46.4%
20,c1cc(CN2CCCNCCNCCCNCC2)ccc1CN1CCCNCCNCCCNCC1,91.5%
